Measurements from PubChem BioAssay AID1159580 (chemical genetic matrix, 2015).
Among all 5,500 compounds or so, about 2,000 (36%) were called active. Not shown: some 18% with an inconclusive outcome. Some of the results follow. Unmarked numbers belong to inactive results. Rule as the data show it: active = normalized growth mostly below about 0.91 (no sharp cut-off); inconclusive = no clear call, values can overlap the other calls; inactive = mostly above about 0.92.

Experiment: chemical genetic growth profiling, strain panel (AID 1159580);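 also: tested at 20 µM; growth read once vehicle control cultures reached saturation at 30 °C; 1 = growth at the plate median or of vehicle wells; lower values mean less growth of the strain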
Details: growth OD

Question: Which normalized growth (S. cerevisiae deletion strains, locus YJR066W, strain TOR1, stronger effect = lower value) does the source give for CC12CCCC(O)(C1)C1CC(C)(C)C1CC2 (configuration not stated) here?
Answer: 0.95

Question: And the normalized growth (S. cerevisiae deletion strains, locus YKL009W, strain mrt4, stronger effect = lower value)?
Answer: 1.02

Question: What about the normalized growth (S. cerevisiae deletion strains, locus YKL068W, stronger effect = lower value) of the same molecule?
Answer: 1.01

Question: And the normalized growth (S. cerevisiae deletion strains, locus YKL085W, strain MDH1 (second series), stronger effect = lower value)?
Answer: 0.998

Question: What about the normalized growth (S. cerevisiae deletion strains, locus YKL085W, strain MDH1, stronger effect = lower value) of the same molecule?
Answer: 0.998

Question: What about the normalized growth (S. cerevisiae deletion strains, locus YKL160W, strain elf1, stronger effect = lower value) of the same molecule?
Answer: 0.954

Question: And the normalized growth (S. cerevisiae deletion strains, locus YKR001C, strain vps1, stronger effect = lower value)?
Answer: 1.02

Question: What about the normalized growth (S. cerevisiae deletion strains, locus YKR026C, strain gcn3, stronger effect = lower value) of the same molecule?
Answer: 0.999

Question: What about the normalized growth (S. cerevisiae deletion strains, locus YKR091W, strain srl3, stronger effect = lower value) of the same molecule?
Answer: 0.991

Question: And the normalized growth (S. cerevisiae deletion strains, locus YLL001W, strain dnm1, stronger effect = lower value)?
Answer: 0.925

Question: And the normalized growth (S. cerevisiae deletion strains, locus YLL026W, stronger effect = lower value)?
Answer: 0.982

Question: And the normalized growth (S. cerevisiae deletion strains, locus YLL041C, strain sdh2, stronger effect = lower value)?
Answer: 0.982

Question: What about the normalized growth (S. cerevisiae deletion strains, locus YLR027C, strain aat2, stronger effect = lower value) of the same molecule?
Answer: 0.948

Question: And the normalized growth (S. cerevisiae deletion strains, locus YLR039C, strain RIC1, stronger effect = lower value)?
Answer: 0.972

Question: What about the normalized growth (S. cerevisiae deletion strains, locus YLR058C, strain SHM2, stronger effect = lower value) of the same molecule?
Answer: 1.01

Question: What about the normalized growth (S. cerevisiae deletion strains, locus YLR102C, strain apc9, stronger effect = lower value) of the same molecule?
Answer: 1.01

Question: What about the normalized growth (S. cerevisiae deletion strains, locus YLR113W, strain HOG1, stronger effect = lower value) of the same molecule?
Answer: 0.939

Question: And the normalized growth (S. cerevisiae deletion strains, locus YLR221C, strain rsa3, stronger effect = lower value)?
Answer: 0.983

Question: What about the normalized growth (S. cerevisiae deletion strains, locus YLR258W, strain gsy2, stronger effect = lower value) of the same molecule?
Answer: 0.961

Question: And the normalized growth (S. cerevisiae deletion strains, locus YLR262C, strain YPT6 (second series), stronger effect = lower value)?
Answer: 0.878

Question: And the normalized growth (S. cerevisiae deletion strains, locus YLR262C, strain YPT6, stronger effect = lower value)?
Answer: 1.01

Question: What about the normalized growth (S. cerevisiae deletion strains, locus YLR268W, strain sec22, stronger effect = lower value) of the same molecule?
Answer: 0.992

Question: What about the normalized growth (S. cerevisiae deletion strains, locus YLR320W, strain mms22, stronger effect = lower value) of the same molecule?
Answer: 0.937

Question: What about the normalized growth (S. cerevisiae deletion strains, locus YLR342W, strain FKS1, stronger effect = lower value) of the same molecule?
Answer: 0.918

Question: What about the normalized growth (S. cerevisiae deletion strains, locus YLR357W, strain rsc2, stronger effect = lower value) of the same molecule?
Answer: 0.984

Question: And the normalized growth (S. cerevisiae deletion strains, locus YLR370C, strain arc18, stronger effect = lower value)?
Answer: 0.981

Question: And the normalized growth (S. cerevisiae deletion strains, locus YLR371W, strain rom2, stronger effect = lower value)?
Answer: 1.01

Question: And the normalized growth (S. cerevisiae deletion strains, locus YLR384C, strain iki3, stronger effect = lower value)?
Answer: 1.01

Question: And the normalized growth (S. cerevisiae deletion strains, locus YLR418C, strain cdc73, stronger effect = lower value)?
Answer: 1.1

Question: What about the normalized growth (S. cerevisiae deletion strains, locus YML016C, strain PPZ1, stronger effect = lower value) of the same molecule?
Answer: 1.01

Question: What about the normalized growth (S. cerevisiae deletion strains, locus YML032C, strain rad52, stronger effect = lower value) of the same molecule?
Answer: 1.02

Question: And the normalized growth (S. cerevisiae deletion strains, locus YML120C, strain ndi1, stronger effect = lower value)?
Answer: 1

Question: And the normalized growth (S. cerevisiae deletion strains, locus YML124C, strain tub3, stronger effect = lower value)?
Answer: 1.01

Question: What about the normalized growth (S. cerevisiae deletion strains, locus YMR058W, strain fet3, stronger effect = lower value) of the same molecule?
Answer: 0.985

Question: What about the normalized growth (S. cerevisiae deletion strains, locus YMR078C, strain ctf18, stronger effect = lower value) of the same molecule?
Answer: 1.02

Question: What about the normalized growth (S. cerevisiae deletion strains, locus YMR125W, strain sto1, stronger effect = lower value) of the same molecule?
Answer: 0.974

Question: And the normalized growth (S. cerevisiae deletion strains, locus YMR129W, stronger effect = lower value)?
Answer: 1.01

Question: What about the normalized growth (S. cerevisiae deletion strains, locus YMR205C, strain PFK2, stronger effect = lower value) of the same molecule?
Answer: 0.861 (active)

Question: What about the normalized growth (S. cerevisiae deletion strains, locus YMR223W, strain ubp8, stronger effect = lower value) of the same molecule?
Answer: 1.02

Question: And the normalized growth (S. cerevisiae deletion strains, locus YMR231W, strain pep5, stronger effect = lower value)?
Answer: 0.996

Question: And the normalized growth (S. cerevisiae deletion strains, locus YMR263W, strain SAP30, stronger effect = lower value)?
Answer: 1.01

Question: And the normalized growth (S. cerevisiae deletion strains, locus YMR307W, strain GAS1, stronger effect = lower value)?
Answer: 0.968

Question: And the normalized growth (S. cerevisiae deletion strains, locus YNL067W, strain RPL9B, stronger effect = lower value)?
Answer: 1.02

Question: And the normalized growth (S. cerevisiae deletion strains, locus YNL071W, strain lat1, stronger effect = lower value)?
Answer: 0.859 (active)

Question: What about the normalized growth (S. cerevisiae deletion strains, locus YNL153C, strain GIM3, stronger effect = lower value) of the same molecule?
Answer: 1.02

Question: What about the normalized growth (S. cerevisiae deletion strains, locus YNL183C, strain NPR1, stronger effect = lower value) of the same molecule?
Answer: 0.953

Question: What about the normalized growth (S. cerevisiae deletion strains, locus YNL209W, strain ssb2, stronger effect = lower value) of the same molecule?
Answer: 1

Question: What about the normalized growth (S. cerevisiae deletion strains, locus YNL233W, strain BNI4, stronger effect = lower value) of the same molecule?
Answer: 1.02

Question: And the normalized growth (S. cerevisiae deletion strains, locus YNL248C, strain rpa49, stronger effect = lower value)?
Answer: 1.01

Question: And the normalized growth (S. cerevisiae deletion strains, locus YNL250W, strain rad50, stronger effect = lower value)?
Answer: 1.04

Question: And the normalized growth (S. cerevisiae deletion strains, locus YNL271C, strain bni1, stronger effect = lower value)?
Answer: 0.998

Question: And the normalized growth (S. cerevisiae deletion strains, locus YNL298W, strain CLA4, stronger effect = lower value)?
Answer: 0.993

Question: And the normalized growth (S. cerevisiae deletion strains, locus YNL307C, strain MCK1, stronger effect = lower value)?
Answer: 1.02

Question: And the normalized growth (S. cerevisiae deletion strains, locus YNL322C, strain KRE1 (second series), stronger effect = lower value)?
Answer: 0.974

Question: And the normalized growth (S. cerevisiae deletion strains, locus YNL322C, strain KRE1, stronger effect = lower value)?
Answer: 1.01

Question: What about the normalized growth (S. cerevisiae deletion strains, locus YNR049C, strain mso1, stronger effect = lower value) of the same molecule?
Answer: 1

Question: And the normalized growth (S. cerevisiae deletion strains, locus YNR052C, strain pop2, stronger effect = lower value)?
Answer: 1.03

Question: What about the normalized growth (S. cerevisiae deletion strains, locus YOL012C, strain htz1) of the same molecule?
Answer: 1.39

Question: What about the normalized growth (S. cerevisiae deletion strains, locus YOL147C, strain pex11, stronger effect = lower value) of the same molecule?
Answer: 0.997

Question: What about the normalized growth (S. cerevisiae deletion strains, locus YOR001W, strain rrp6, stronger effect = lower value) of the same molecule?
Answer: 1.05

Question: What about the normalized growth (S. cerevisiae deletion strains, locus YOR061W, strain CKA2, stronger effect = lower value) of the same molecule?
Answer: 1

Question: And the normalized growth (S. cerevisiae deletion strains, locus YOR069W, strain VPS5, stronger effect = lower value)?
Answer: 1.01

Question: And the normalized growth (S. cerevisiae deletion strains, locus YOR070C, strain gyp1, stronger effect = lower value)?
Answer: 0.975

Question: And the normalized growth (S. cerevisiae deletion strains, locus YOR080W, strain dia2, stronger effect = lower value)?
Answer: 1.01

Question: And the normalized growth (S. cerevisiae deletion strains, locus YOR083W, strain WHI5, stronger effect = lower value)?
Answer: 0.956

Question: What about the normalized growth (S. cerevisiae deletion strains, locus YOR106W, strain vam3, stronger effect = lower value) of the same molecule?
Answer: 0.986

Question: What about the normalized growth (S. cerevisiae deletion strains, locus YOR136W, strain idh2, stronger effect = lower value) of the same molecule?
Answer: 1.01

Question: What about the normalized growth (S. cerevisiae deletion strains, locus YOR144C, strain elg1, stronger effect = lower value) of the same molecule?
Answer: 1

Question: What about the normalized growth (S. cerevisiae deletion strains, locus YOR184W, strain ser1, stronger effect = lower value) of the same molecule?
Answer: 0.978

Question: And the normalized growth (S. cerevisiae deletion strains, locus YOR231W, strain MKK1, stronger effect = lower value)?
Answer: 0.973

Question: And the normalized growth (S. cerevisiae deletion strains, locus YOR265W, strain rbl2, stronger effect = lower value)?
Answer: 0.999

Question: And the normalized growth (S. cerevisiae deletion strains, locus YOR270C, strain vph1, stronger effect = lower value)?
Answer: 0.709 (active)

Question: What about the normalized growth (S. cerevisiae deletion strains, locus YOR290C, strain snf2, stronger effect = lower value) of the same molecule?
Answer: 0.954

Question: And the normalized growth (S. cerevisiae deletion strains, locus YOR316C, strain cot1, stronger effect = lower value)?
Answer: 1.01

Question: And the normalized growth (S. cerevisiae deletion strains, locus YPL051W, strain arl3, stronger effect = lower value)?
Answer: 0.939

Question: What about the normalized growth (S. cerevisiae deletion strains, locus YPL055C, strain LGE1, stronger effect = lower value) of the same molecule?
Answer: 1.01

Question: And the normalized growth (S. cerevisiae deletion strains, locus YPL078C, strain atp4, stronger effect = lower value)?
Answer: 0.941

Question: And the normalized growth (S. cerevisiae deletion strains, locus YPL106C, strain sse1, stronger effect = lower value)?
Answer: 0.892

Question: What about the normalized growth (S. cerevisiae deletion strains, locus YPL240C, strain hsp82, stronger effect = lower value) of the same molecule?
Answer: 0.991

Question: And the normalized growth (S. cerevisiae deletion strains, locus YPL241C, strain CIN2, stronger effect = lower value)?
Answer: 0.999

Question: And the normalized growth (S. cerevisiae deletion strains, locus YPL256C, strain CLN2, stronger effect = lower value)?
Answer: 0.958

Question: What about the normalized growth (S. cerevisiae deletion strains, locus YPR119W, strain clb2, stronger effect = lower value) of the same molecule?
Answer: 1.02

Question: And the normalized growth (S. cerevisiae deletion strains, locus YPR141C, strain kar3, stronger effect = lower value)?
Answer: 1

Question: And the normalized growth (S. cerevisiae deletion strains, locus YPR163C, strain tif3, stronger effect = lower value)?
Answer: 1.02

Question: And the normalized growth (S. cerevisiae deletion strains, locus YPR167C, strain met16, stronger effect = lower value)?
Answer: 1.01

Question: What about the normalized growth (S. cerevisiae deletion strains, strain wtn01, stronger effect = lower value) of the same molecule?
Answer: 1.01

Question: What about the normalized growth (S. cerevisiae strains, strain wild type, stronger effect = lower value) of the same molecule?
Answer: 1.01
